In PubChem BioAssay (NCI) one finds growth data, which are given here for nine molecules.

Some test systems named below: SR leukemia; RPMI-8226 leukemia; OVCAR-8 ovarian; OVCAR-5 ovarian; OVCAR-4 ovarian; SK-OV-3 ovarian; IGROV1 ovarian; OVCAR-3 ovarian; HS 578T breast; NCI/ADR-RES ovarian; BT-549 breast; MDA-MB-435 melanoma; SW-620 colon; HCT-116 colon; HCC-2998 colon; KM12 colon; MCF7 breast.
Common to all, as to assay: NCI-60 one-dose screen, 48 h (100 = growth as untreated, 0 = no growth, -100 = all killed)
Holding throughout (conditions): 10 µM unless noted

Compounds without any hit were thinned out: in the full panel of roughly 83,000, 20% have a hit.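 Method: cells in 96-well plates; compound added at one concentration; 48 h incubation; percent growth measured; values under 10 scored active.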 Values without a mark were called inactive. Active and inactive are the calls of the source.

Turning to `CN(C)c1ccc(/C=N/NC(=O)CSc2nc3sc4c(c3c(=O)n2-c2ccccc2)CCCCC4)cc1`, the growth was 22.7% with SR leukemia; 76.8% in the test with RPMI-8226 leukemia; 20.6% in the test with OVCAR-8 ovarian; 50.7% with OVCAR-5 ovarian; 19.7% in the test on OVCAR-4 ovarian; 67.1% in the test on SK-OV-3 ovarian. The growth in the test on IGROV1 ovarian was 36.5%; in the test with OVCAR-3 ovarian, 12%; in the test on HS 578T breast, 23.9%; in the test with NCI/ADR-RES ovarian, 59.1%; in the test on BT-549 breast, 71.2%; with MDA-MB-435 melanoma it was 33.2%. Besides, the growth in the test on SW-620 colon was 27.2%; in the test with HCT-116 colon, 7.89% (active); in the test on HCC-2998 colon it was 39.4%; in the test with KM12 colon it was 38.5%.
With `CC1=C(C(=O)OCc2ccccc2)C(c2ccc3c(c2)OCO3)n2c(nc3ccccc32)N1` (configuration not stated), the growth was 9.81% (active) in the test with SR leukemia; 39.8% with RPMI-8226 leukemia; 46.7% in the test with OVCAR-8 ovarian; 64.4% in the test on OVCAR-5 ovarian; 73.8% in the test on OVCAR-4 ovarian; 41.7% in the test with SK-OV-3 ovarian. The growth in the test on IGROV1 ovarian was 41.4%; in the test on OVCAR-3 ovarian, 12.1%; in the test on HS 578T breast it was 0.752% (active); with NCI/ADR-RES ovarian, 23.2%; with BT-549 breast, 50.5%; in the test with MDA-MB-435 melanoma, -35.4% (active). Further, the growth was 17.6% in the test with SW-620 colon; 20.6% in the test with MCF7 breast; 18.8% with HCT-116 colon; 56.4% in the test on HCC-2998 colon; 17.3% in the test on KM12 colon.
Take `COC(=O)c1c(C(=O)OC)c2ccc3c4ncccc4ccc3n2c1C(=O)c1ccc(C)cc1`: the growth in the test on SR leukemia was 75.8%; in the test on RPMI-8226 leukemia, 84.1%; in the test on OVCAR-8 ovarian, 82.7%; in the test with OVCAR-5 ovarian, 87.1%; in the test on OVCAR-4 ovarian it was 90.9%; with SK-OV-3 ovarian it was 87.8%. For the same molecule, the growth with IGROV1 ovarian was 94.4%; with OVCAR-3 ovarian, 102%; in the test with HS 578T breast it was 96.3%; in the test on NCI/ADR-RES ovarian it was 92.7%; in the test on BT-549 breast, 88.1%; in the test with MDA-MB-435 melanoma it was 102%. The growth is 98.8% in the test with SW-620 colon; 86.2% in the test on MCF7 breast; 95.6% in the test on HCT-116 colon; 107% in the test with HCC-2998 colon; 97% in the test with KM12 colon.
On to `CCOC(=O)c1c(C)c2c(n1Cc1ccccc1)CSc1cc(C#N)c(=O)[nH]c1-2`, for which the growth in the test with SR leukemia is 54.8% [100 µM]; in the test with RPMI-8226 leukemia, 82.4% [100 µM]; with OVCAR-8 ovarian it was 88% [100 µM]; with OVCAR-5 ovarian, 120% [100 µM]; in the test with OVCAR-4 ovarian it was 98.8% [100 µM]; in the test on SK-OV-3 ovarian it was 98.6% [100 µM]. Besides, the growth with IGROV1 ovarian was 95.5% [100 µM]; with OVCAR-3 ovarian, 75.7% [100 µM]; in the test on HS 578T breast, 51.9% [100 µM]; with NCI/ADR-RES ovarian, 58.5% [100 µM]; in the test on BT-549 breast, 46% [100 µM]; in the test with MDA-MB-435 melanoma, 98.2% [100 µM]. In addition, the growth in the test with SW-620 colon was 91.7% [100 µM]; in the test with MCF7 breast, 101% [100 µM]; with HCT-116 colon, 59.9% [100 µM]; in the test with HCC-2998 colon, 99.7% [100 µM]; in the test on KM12 colon, 67.6% [100 µM].
Turning to `CCN(CC)c1ccc(/C=N/NC(=O)c2ccccc2Nc2ccnc(C(F)(F)F)c2)c(O)c1`, the growth in the test on SR leukemia was 65.1%; in the test on RPMI-8226 leukemia it was 26.5%; in the test with OVCAR-8 ovarian it was 35.1%; in the test on OVCAR-5 ovarian, 57.3%; in the test with OVCAR-4 ovarian, 33.1%; in the test with SK-OV-3 ovarian, 19.9%. For the same molecule, the growth in the test with IGROV1 ovarian is 47.5%; with OVCAR-3 ovarian, 36.7%; with HS 578T breast it was 61.1%; in the test with NCI/ADR-RES ovarian, 17.3%; in the test on BT-549 breast, 38.5%; with MDA-MB-435 melanoma, 29.3%. Further, the growth was 37.3% in the test on SW-620 colon; 20.4% with MCF7 breast; 27.7% in the test with HCT-116 colon; 76.7% in the test with HCC-2998 colon; 31.4% in the test with KM12 colon.
As for `CCCS(=O)(=O)Nc1cccc(Nc2ncnc3cc(NC(=O)CCl)ccc23)c1Cl`, the growth was 2.37% (active) in the test on SR leukemia; -32.1% (active) with RPMI-8226 leukemia; 0.271% (active) with OVCAR-8 ovarian; -65% (active) in the test on OVCAR-5 ovarian; -38.3% (active) in the test on OVCAR-4 ovarian; -4.59% (active) with SK-OV-3 ovarian. Besides, the growth in the test with IGROV1 ovarian was -52.6% (active); with OVCAR-3 ovarian, -85.3% (active); in the test with HS 578T breast, 10.5%; in the test with NCI/ADR-RES ovarian, 49.9%; with BT-549 breast, -68.2% (active); with MDA-MB-435 melanoma, -46.9% (active). Also, the growth with SW-620 colon was -33.6% (active); in the test on MCF7 breast, -13% (active); with HCT-116 colon, -27.9% (active); with HCC-2998 colon, 4.99% (active); with KM12 colon, -32.2% (active).
`Cc1[nH]c(C2CC(c3ccc(C(F)(F)F)c(F)c3)=NN2C)c(C)c1C(=O)NCC(F)(F)F` (configuration not stated): the growth was 92.9% in the test with SR leukemia; 92.4% with RPMI-8226 leukemia; 94.8% with OVCAR-8 ovarian; 98.4% in the test on OVCAR-5 ovarian; 90.9% with OVCAR-4 ovarian; 105% in the test on SK-OV-3 ovarian. In addition, the growth was 79.9% in the test on IGROV1 ovarian; 107% in the test with OVCAR-3 ovarian; 95.9% in the test on HS 578T breast; 98.8% with NCI/ADR-RES ovarian; 107% in the test with BT-549 breast; 100% in the test with MDA-MB-435 melanoma. Further, the growth with SW-620 colon was 103%; in the test on MCF7 breast, 80.7%; in the test with HCT-116 colon, 101%; with HCC-2998 colon it was 105%; with KM12 colon it was 97.8%.
Turning to `CCOC(=O)C#Cc1c(CC(=O)OCC)nnn1[C@H]1O[C@@H](CO)[C@@H]2OC(C)(C)O[C@@H]21`, the growth in the test on SR leukemia is 6.89% (active); with RPMI-8226 leukemia it was 45%; in the test with OVCAR-8 ovarian, 94.6%; in the test with OVCAR-5 ovarian, 93.9%; in the test with OVCAR-4 ovarian it was 88.4%; with SK-OV-3 ovarian it was 94.4%. Moreover, the growth with IGROV1 ovarian was 98.3%; with OVCAR-3 ovarian, 9.91% (active); in the test on HS 578T breast, 101%; with NCI/ADR-RES ovarian, 102%; with BT-549 breast, 87.3%; in the test on MDA-MB-435 melanoma, 87.2%. Also, the growth in the test with SW-620 colon was -19% (active); in the test on MCF7 breast, 11.5%; in the test with HCT-116 colon, 65.2%; in the test on HCC-2998 colon it was 107%; in the test with KM12 colon, 103%.
As for `O=C1OCC2=C1C(c1cccc(F)c1)c1cc3c(cc1N2CCO)CCC3` (configuration not stated), the growth is 12.3% in the test on SR leukemia; 23.3% with RPMI-8226 leukemia; 13.5% in the test with OVCAR-8 ovarian; 36.2% with OVCAR-5 ovarian; 48.8% in the test with OVCAR-4 ovarian; 32.8% in the test with SK-OV-3 ovarian. Besides, the growth with IGROV1 ovarian is 23.5%; in the test on OVCAR-3 ovarian, -24.9% (active); with HS 578T breast, 41.2%; in the test with NCI/ADR-RES ovarian it was 13.3%; in the test with BT-549 breast it was 39.5%; in the test with MDA-MB-435 melanoma it was -36.9% (active). The growth is 26.3% in the test with SW-620 colon; 19.7% in the test with MCF7 breast; 10.5% in the test with HCT-116 colon; 7.85% (active) in the test with HCC-2998 colon; 13.4% in the test on KM12 colon.
